# Reference: PubChem BioAssay AID1981 (Southern Research Specialized Biocontainment Screening …, 2009)
# Screen size: about 2,200 compounds; about 480 (22%) were called active. No rule for the calls is given here. These entries were drawn from the full list. Measured potencies and affinities stand elsewhere.
# Test: S. Typhimurium GFP fluorescence dose response in modified counterscreen for PhoP regulon inhibitor project (AID 1981);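 also: 0% = induced DMSO wells and 100% = uninduced wells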
# Conditions: 4 h; series mostly up to 150 µM; inhibition: at the top concentration
row,SMILES,inhibition
1,O=C(CSc1nnc(-c2ccc(Br)cc2)o1)Nc1cccc2ccccc12,-0.45% (inactive)
2,O=C(CNc1ccccc1)Nc1ccc(F)cc1,14.3% (inactive)
3,O=C(Nc1ccc(F)cc1)c1ccccc1F,-9.79% (inactive)
4,O=C(Oc1c(Br)cc([N+](=O)[O-])cc1Br)c1cccnc1,29.2% (inactive)
5,O=C(CCCN1C(=O)CCC1=O)Nc1ccc2c(c1)OCCO2,-21.9% (inactive)
6,CC(C)(C)c1nn(-c2ccccc2)c2[nH]c(=O)c(CNCc3ccco3)cc12,-4.67% (inactive)
7,O=P(Cc1cc[n+]([O-])cc1)(c1ccccc1)c1ccccc1,-15.7% (inactive)
8,CCCS(=O)(=O)N1CCCC(C(=O)N2CCN(c3ccccn3)CC2)C1 (stereo not drawn),6.36% (inactive)
9,COc1ccc(-c2cn[nH]c2-c2ccc(OCc3ccc([N+](=O)[O-])cc3)cc2O)cc1,15.1% (inactive)
10,CC(Oc1ccc(Cl)cc1)c1ccnn1S(=O)(=O)c1ccccc1 (stereo not drawn),-5.43% (inactive)
11,CCOC(=O)c1cc2sc(C)cc2n1CC(=O)NCc1ccc(F)cc1,1.75% (inactive)
12,Cc1ccc(C(C)C)cc1C(=O)CC1(O)C(=O)N(C)c2ccccc21 (stereo not drawn),-7.31% (inactive)
13,CCn1ncc(/C=C/C(=O)NCc2cn(C)nc2C)c1C,-3.98% (inactive)
14,COC(=O)COc1ccc(S(=O)(=O)Nc2ccccc2SC)cc1,-20.6% (inactive)
15,COc1ccc(OC)c(NC(=O)c2ccccc2NS(=O)(=O)c2cccc3cccnc23)c1,6.2% (inactive)
16,O=S(=O)(Nc1ccc(N=Nc2ccc(O)c3ccccc23)cc1)c1ccccc1,23.8% (inactive)
17,O=C(CSc1ncn[nH]1)Nc1cccc2ccccc12,-11.3% (inactive)
18,CCn1c(CNC(=O)c2cccc(C)c2)nc2ccccc21,-13.4% (inactive)
19,S=c1nc(-c2ccccc2)oc2c1CCCC2,18.1% (inactive)
20,CCC(=O)c1cn(Cc2ccc(C#N)cc2)c2ccccc12,1.62% (inactive)
21,O=c1c2oc3ccccc3c2ncn1Cc1ccc(Cl)cc1,-20.7% (inactive)
22,Cc1[nH]n(-c2ncc(-c3ccc(Cl)cc3)s2)c(=O)c1C(c1ccc(Cl)cc1)C(C#N)C#N (stereo not drawn),26.5% (inactive)
23,Cc1ccc(-n2nc(C)c(C3C(C#N)=C(N)Oc4c3c(=O)oc3ccccc43)c2Cl)cc1 (stereo not drawn),30.2% (inactive)

row,SMILES,inhibition
1,Cc1snc(S(=O)(=O)/C(C#N)=N\Nc2ccccc2)c1C#N,7.12% (inactive)
2,COc1ccc(CCC(=O)N2CCC3(CC2)OCCO3)cc1,1.72% (inactive)
3,O=C(Nc1ccc2snnc2c1)Nc1cccc2ccccc12,8.11% (inactive)
4,CC1OC(Nc2cccc3ccccc23)C(O)C(O)C1O (stereo not drawn),1.5% (inactive)
5,CC(C(=O)Nc1cc([N+](=O)[O-])ccc1Cl)N1CCN(c2ccccc2O)CC1 (stereo not drawn),-1.49% (inactive)
6,CCCCNC(=O)Oc1cccc(N2CCCC2=O)c1,-1.02% (inactive)
7,CCOC(=O)c1sc(NC(=O)Nc2ccc(Cl)cc2)cc1C,-0.11% (inactive)
8,Cc1ccnc2nc(C(=O)Nc3ccc4c(c3)OCO4)nn12,-3.72% (inactive)
9,CC(C)c1ccc(NC(=O)Nc2cc3sccc3n2C)cc1,-12.3% (inactive)
10,CCOC(=O)CN(C)Cc1c[nH]c2ccccc12,11.6% (inactive)
11,O=c1[nH][nH]c(-c2ccccc2O)c1C(C[N+](=O)[O-])c1cccc(Cl)c1 (stereo not drawn),32.8% (inactive)
12,CCCc1[nH][nH]c(=O)c1C(c1ccc(Br)cc1)C(C#N)C#N (stereo not drawn),-8.16% (inactive)
13,Cc1[nH][nH]c(=O)c1C(c1ccc(O)c([N+](=O)[O-])c1)c1c(C)[nH][nH]c1=O,26.4% (inactive)
14,CCCCCC(=O)Nc1ccc2ccccc2c1,-4.56% (inactive)
15,O=C(CSc1nnc(-c2ccc(O)cc2)n1-c1ccccc1)CC(=O)Nc1ccccc1,17.4% (inactive)
16,O=C(O)CCc1nnc2n(Cc3ccc(F)cc3)c(=O)c3ccccc3n12,5.98% (inactive)
17,COc1cc(CNc2ccc(CNc3ncn[nH]3)cc2)ccc1OCC(=O)NC(C)(C)C,-18.5% (inactive)
18,O=S(=O)(NCc1ccccc1)c1cccc(S(=O)(=O)N2CCOCC2)c1,-12.6% (inactive)
19,Cn1c(CC(=O)Nc2ccc(Cl)c(Cl)c2)nnc1SCC(=O)Nc1nccs1,-18.6% (inactive)
20,O=C(COC(=O)c1n[nH]c2ccccc12)NC(=O)NC12CC3CC(CC(C3)C1)C2,-1.95% (inactive)
21,Oc1ccc(C=Nc2cccc3ncccc23)c(O)c1,15.1% (inactive)
22,O=C(COc1ccccc1)NC(=S)Nc1ccc2c3c(cccc13)CC2,3.59% (inactive)
23,Cc1c(C)n(Cc2ccccc2)c2ncnc(NN)c12,7.72% (inactive)

row,SMILES,inhibition
1,O=C(NCCCN1CCCC1=O)c1ccc(Cl)c(NS(=O)(=O)c2ccc(F)cc2)c1,3.52% (inactive)
2,Cc1ccc(NC(=O)C(=O)NCCOc2ccccc2Cl)cc1,-11.4% (inactive)
3,CN(CCC(=O)Nc1ccc(Br)cc1)Cc1ccccc1,10.8% (inactive)
4,COc1ccccc1CC(=O)N1CCN(c2ccccn2)CC1,-30% (inactive)
5,COC(=O)c1ccc2nc(C(F)(F)F)[nH]c2c1,3.82% (inactive)
6,O=c1cc(-c2ccc([N+](=O)[O-])cc2)nc2cc(-c3ccc(Cl)cc3)[nH]n12,-9.22% (inactive)
7,COC(=O)c1c(C(=O)OC)c(-c2cccc(C)c2)n2c1CS(=O)(=O)C2,-3.11% (inactive)
8,O=C(NCc1ccc2c(c1)OCO2)c1ccc(-n2cnnn2)cc1,-1.24% (inactive)
9,COC(=O)c1ccccc1NC(=O)CS(=O)(=O)Cc1nc(-c2ccc(C)cc2)oc1C,-3.17% (inactive)
10,COCCn1cc(C(=O)N2CCC(C)CC2)c2c3ccccc3n(C)c2c1=O,-18.2% (inactive)
11,C=CCNc1ncnc2c1[nH]c1ccc(C)cc12,35.9% (inactive)
12,C=CCNc1ncnc2c1[nH]c1ccc(Cl)cc12,29.7% (inactive)
13,O=c1cc(Cc2ccccc2)[nH]c(=S)[nH]1,32.9% (inactive)
14,CCNC(=O)COC(=O)CCC(=O)c1cccs1,14.6% (inactive)
15,Cc1cccc(OCC(=O)N2CCN(Cc3ccncc3)CC2)c1,-3.8% (inactive)
16,O=C(CN(c1ccc(F)cc1)S(=O)(=O)c1ccc2c(c1)OCCO2)NCc1cccnc1,-5.53% (inactive)
17,COc1ccc(-c2ccc3c(N)c(C(=O)c4cccc(OC)c4)sc3n2)cc1,16.2% (inactive)
18,N#Cc1nc(-c2ccco2)oc1NCCCN1CCOCC1,-7.05% (inactive)
19,CCSc1cc(N2CCCC2)nc(-c2cccc(C)c2)n1,-4.48% (inactive)
20,COc1cccc(-n2c(SCC(=O)Nc3ccc4c(c3)CCC4)nc3ccccc3c2=O)c1,19.7% (inactive)
21,CCOc1ccc(NC(=O)CCC(=O)n2nc(C)cc2C)cc1,1.24% (inactive)
22,Cc1ccc(CNC(=O)C2CCCN(S(=O)(=O)c3c(C)noc3C)C2)cc1 (stereo not drawn),1.56% (inactive)
23,O=C(c1ccccc1S(=O)(=O)NCc1ccccc1)N1CCCC1,-24.7% (inactive)

row,SMILES,inhibition
1,CC(=O)Nc1ccc(-n2nnnc2SCC(=O)Nc2cccc(NC(=O)c3ccco3)c2)cc1,2.42% (inactive)
2,O=[N+]([O-])c1ccccc1/C=N/N1CCN(c2ccncc2S(=O)(=O)N2CCCCC2)CC1,-9.65% (inactive)
3,C=CCNC(=O)CC(=O)N/N=C/c1ccc(C(=O)OC)cc1,1.15% (inactive)
4,Cc1ccc(Cn2c(=N)n(CC(=O)c3ccc([N+](=O)[O-])cc3)c3ccccc32)cc1,-11.2% (inactive)
5,COc1ccc2nc(-c3ccccc3)cc(OC)c2c1,-1.78% (inactive)
6,COC(=O)c1ccc(Nc2cc(C)nc3ccccc23)cc1,-13% (inactive)
7,Cc1ccc(C(=O)NC(=S)Nc2cccc3c(C)cc(C)nc23)cc1,-12.6% (inactive)
8,COc1ccc(/C=N/NC(=O)CC(=O)NCc2cccnc2)cc1,-0.29% (inactive)
9,CN1c2ccccc2C(C)(C)[C@]12C=Cc1cc(O)ccc1O2,8.27% (inactive)
10,CC(=O)Nc1cccc(OC(=O)c2ccoc2C)c1,-14.3% (inactive)
11,Nc1ccc(C2(c3ccc(N)cc3)c3ccccc3-c3ccccc32)cc1,18.9% (inactive)
12,Cc1ccc(C(=O)NCC(=O)OCC(=O)N2CCCc3ccccc32)cc1,-12.3% (inactive)
13,O=C(N/N=C/c1cn(-c2ccccc2)nc1-c1ccc(F)cc1)c1ccc2c(c1)OCO2,30.2% (inactive)
14,O=C(NNC(=O)c1ccccc1-n1cccc1)c1ccc(Cl)c(Cl)c1,-16.2% (inactive)
15,O=C(Cn1ncc2c(=O)oc3ccccc3c21)N1CCN(c2ccccn2)CC1,2.19% (inactive)
16,CC(C)Nc1cc(C(F)(F)F)nc(-c2ccccn2)n1,-21.8% (inactive)
17,O=C1c2ccccc2C(=O)N1Cc1nc(-c2ccccn2)no1,-13.3% (inactive)
18,N#Cc1ccc(N=c2ssnc2Cl)cc1,8.15% (inactive)
19,CC(C)CCNC(=O)C(c1ccco1)N(Cc1ccc(F)cc1)C(=O)c1snc(C(N)=O)c1N (stereo not drawn),-5.54% (inactive)
20,COc1cc(C2C(C(=O)c3ccc(C)o3)=C(O)C(=O)N2CCc2ccccc2)ccc1O (stereo not drawn),11.2% (inactive)
21,CC(C)(C)C1CCc2c(sc(NC(=O)c3cccs3)c2C(=O)N2CCCCC2)C1 (stereo not drawn),8.2% (inactive)
22,CCOC(=O)c1c(NC(=O)Nc2ccc(C)cc2)sc2c1CCN(C)C2,-0.83% (inactive)
23,NC(=O)c1c(NC(=O)CN2C(=O)CCC2=O)sc2c1CCCCC2,-16.9% (inactive)

row,SMILES,inhibition
1,O=[N+]([O-])c1ccc(-n2nnnc2-c2ccccc2)c([N+](=O)[O-])c1,14.8% (inactive)
2,CN(C)C(CNC(=O)Nc1cccc(Cl)c1)c1cccnc1 (stereo not drawn),3.94% (inactive)
3,Cc1cc2c(c(=O)n1C)C(Cc1ccccc1)C(C#N)=C(N)O2 (stereo not drawn),-7.35% (inactive)
4,OC1(c2cccc(C(F)(F)F)c2)CCN(c2ncnc3c2[nH]c2ccccc23)CC1,3.4% (inactive)
5,COc1ccc2c(c1)CC/C(=C\Nc1ccc3c(c1)OCO3)C2=O,-7% (inactive)
6,COc1ccc(C2C=C(c3ccc(Cl)cc3)Nc3nc(NC(C)=O)nn32)cc1 (stereo not drawn),-1.96% (inactive)
7,CCCSc1ncc(Cl)c(C(=O)Nc2ccc(S(=O)(=O)N3CC(C)OC(C)C3)cc2)n1 (stereo not drawn),-15.2% (inactive)
8,O=C(NC1CC1)C1=NOC(CNc2ncc(C(F)(F)F)cc2Cl)C1 (stereo not drawn),-16% (inactive)
9,O=C(NCc1cccnc1)c1cc2ccccc2oc1=O,-21.1% (inactive)
10,CC(=O)N1N=C(c2ccco2)CC1c1ccc(Br)cc1 (stereo not drawn),22.8% (inactive)
11,O=C1NC(=O)C(=C2CCCCCC2)S1,16% (inactive)
12,Cc1ccc(-c2csc(N=C(N)N)n2)cc1,31.5% (inactive)
13,Clc1ccc(OCCN2CCN(c3ncnc4sccc34)CC2)cc1,-10.9% (inactive)
14,c1ccc(OCCCN2CCCC2)cc1,-12.3% (inactive)
15,COc1ccc(Br)cc1C(=O)NCc1cccnc1,-7.4% (inactive)
16,Clc1ccccc1OCCn1ccnc1,-5.79% (inactive)
17,NC(=O)N1OCC2COc3ccc4ccccc4c3C21 (stereo not drawn),-6.03% (inactive)
18,Cc1ccccc1CS(=O)(=O)c1snnc1C,-7.82% (inactive)
19,O=C(CNC(=O)c1ccco1)OCC(=O)c1ccc2c(c1)CCCC2,6.72% (inactive)
20,Fc1ccc(-c2n[nH]c(=S)n2/N=C/c2c[nH]c3ccccc23)cc1,-21.6% (inactive)
21,Cc1cc(=O)[nH]c(N/N=C/c2c[nH]c3ccccc23)n1,-13.5% (inactive)
